A selection: hits, their analogues and other compounds. The true share with any hit is near 0.81%.
TRHR agonist-1 = qHTS for Small Molecule Agonists and Allosteric Enhancers of Human TRH Receptor: Primary Screen for Agonists | Thyrotropin-releasing hormone receptor (Homo sapiens), P34981 | TRHR cells, calcium flux fluo-8, FDSS agonist mode | activation, % at 2 µM | hit rate 0.18% among 360,000; in the data active = activation above about 30%; note: 0% is about no effect
Target sequence (P34981 whole entry, looked up): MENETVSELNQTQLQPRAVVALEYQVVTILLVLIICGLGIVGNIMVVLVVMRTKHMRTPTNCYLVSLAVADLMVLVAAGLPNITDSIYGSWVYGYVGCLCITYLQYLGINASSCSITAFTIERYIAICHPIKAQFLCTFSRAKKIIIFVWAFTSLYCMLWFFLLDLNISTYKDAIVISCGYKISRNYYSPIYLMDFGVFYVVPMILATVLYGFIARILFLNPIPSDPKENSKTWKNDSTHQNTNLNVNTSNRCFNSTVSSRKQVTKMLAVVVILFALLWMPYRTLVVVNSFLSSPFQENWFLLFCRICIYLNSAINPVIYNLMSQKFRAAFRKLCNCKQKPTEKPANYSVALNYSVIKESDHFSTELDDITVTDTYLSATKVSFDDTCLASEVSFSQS
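Fluo-8-loaded TRHR cells; 10 s baseline, compound added, kinetic Ca2+ fluorescence read 1/s, agonist mode.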
TRPML1 blocker = qHTS for Inhibitors of the Human Mucolipin Transient Receptor Potential 1 (TRPML1); hit rate 0.02% among 390,000; Mucolipin-1 (Homo sapiens), Q9GZU1; activity change, negative = inhibition, % (no concentration beside the values); TRPML1-inducible cells, Ca2+ dye fluorescence, FDSS; stronger effect = lower value; inhibition of EC80 agonist-evoked calcium signal; in the data active = activity change below about -50%; inconclusive = between about -30% and that limit;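 note: stimulus is agonist 54-4 at its EC80 concentration; % is set by controls: 0 for no effect and ±100 for the full control effect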
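Tet-induced TRPML1-DL cells loaded with Ca8 no-wash calcium dye were read kinetically on FDSS. Compound addition was followed by EC80 agonist 54-4 (4 uM final); inhibition was read over 110 s.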
TRPML1 ag = qHTS for Agonists of the Human Mucolipin Transient Receptor Potential 1 (TRPML1); TRPML1-expressing cells, Ca2+ dye fluorescence, FDSS; activation, % (test concentration not listed); hit rate 0.12% among 410,000; AID 624414, 2012; in the data active = activation above about 50%; inconclusive = mostly about 30% to 49%; note: 0% is about no effect
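Tetracycline-induced TRPML1-DL cells are seeded and incubated overnight before loading with a no-wash Ca2+ dye and quencher. Agonist activity is taken from the 110 s fluorescence read following compound pin-transfer on an FDSS, before EC80 54-4 challenge.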
TRHR enhancer-1 = qHTS for Small Molecule Agonists and Allosteric Enhancers of Human TRH Receptor: Primary Screen for Enhancers; Thyrotropin-releasing hormone receptor (Homo sapiens), P34981; hit rate 0.66% among 360,000; enhancement, % at 2 µM; TRHR cells, fluo-8 calcium fluorescence, EC20 TRH enhancement; in the data active = enhancement above about 30%; note: 0% is about no effect
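Enhancer read-out: after compound pinning and an initial kinetic agonist-mode read, an EC20 of TRH (10 nM final) was injected and fluo-8 calcium signal (Ex 480/Em 530) followed at 1 s/cycle for 100 cycles in TRHR-expressing cells.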
TRHR enhancer-2 = qHTS for Small Molecule Agonists and Allosteric Enhancers of Human TRH Receptor: Confirmation Screen for Enhancers. activity change, negative = inhibition, % at 46.1 µM. shares compounds with TRHR enhancer-1. TRH receptor cell assay, enhancer confirmation qHTS. AID 493076, 2011. 970 tested, under 10 active;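 note: compound effect scored on response to added TRH at EC20 of 10 nM; 0% is about no effect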
TRHR agonist-2 = qHTS for Small Molecule Agonists and Allosteric Enhancers of Human TRH Receptor: Confirmation Screen for Agonists | shares compounds with TRHR enhancer-1 | hit rate 8% among 970 | TRHR-expressing cells, agonist activation read-out | AID 493078, 2011 | Potency, µM (top dose mostly 46.1 µM), inactives show top-dose activation, usual class: activators; note: potency is the fitted concentration of half-maximal effect; 0% is about no effect; nearly all actives have a fitted effect of over 75% in size
Numbers without * were called inactive; ? = inconclusive; / = no result shown; ! = a repeat was not active. Unless noted, calls come from the whole dose curve; as a rule, active = well fitted curve in the direction sought with a large enough effect; inconclusive = small, poorly fitted or top-dose-only effect, or another doubt; inactive = no such curve, though single readings can be large; an effect the other way counts as inactive or inconclusive.

SMILES	TRHR agonist-1	TRPML1 blocker	TRPML1 ag	TRHR enhancer-1	TRHR enhancer-2	TRHR agonist-2
Cc1ccccc1NC(=S)N(Cc1cccnc1)Cc1ccccc1Cl	-1	1	0	47*	?	6%
Cc1ccc(O)c(NC(=O)c2ccccc2-c2ccccc2C(=O)O)c1	0	-19	1	43*	-2	7%
CCCCN1C(=O)/C(=C/C=C2/CC(C)(C)CN2C)SC1=S	39*	-9	53*	-1	3	9.2µM*
COc1ccc(CN2CC[C@H]3C=CC[C@@H](C(=O)NC4CCCCC4)[C@H]3C2=O)cc1OC	/	/	-1	/	/	/
Cc1cc2c(s1)c1cnn(Cc3c(F)ccc(F)c3F)c(=O)c1n2C	1	/	/	-2	/	/
Cc1ccc(CNC(=O)C2CCN(S(=O)(=O)c3cc(-c4noc(C)n4)ccc3C)CC2)cc1	0	11	0	5	/	/
CN(Cc1ccccc1)c1ccc(/C=C/c2sc3ccccc3[n+]2C)cc1	/	/	4	/	/	/
O=C(/C=C/c1ccc(C(F)(F)F)cc1)OC(C(=O)NC1CC1)c1ccccc1 (stereo not given)	/	/	-1	/	/	/
Cc1ccc(-c2c(C)sc3nc[nH]c(=O)c23)cc1C	-1	8	0	47*	0	1%
COc1cccc(C)c1NC(=O)C(OC(=O)CNC(=O)c1ccccc1)c1ccccc1 (stereo not given)	0	/	/	-5	/	/
NC(=O)CSc1nnc(-c2ccc(S(=O)(=O)N3CCCCC3)cc2)n1-c1ccccc1	0	-5	8	50*	?	-1%
O=C(CNC(=O)c1ccc(Br)o1)NNC(=O)c1ccc(Br)cc1	0	5	0	-13	/	/
CC1(C)CN=C(N(Cc2ccccc2)C(=O)Nc2ccccc2)S1	3	-16	6	42*	4	?
O=C(Nc1ccccc1)/C(=C/c1ccc2c(c1)OCO2)NC(=O)c1ccco1	0	-11	-1	52*	2	0%
COc1cccc(C2=NC(C)(C)NC(c3ccccc3O)C2)c1 (stereo not given)	1	-1	0	42*	0	0%
CN(C)c1ccc(/C=C2\C=Cc3ccccc32)cc1F	/	/	0	/	/	/
CCOC(=O)Nc1ccc(/C=C/c2ccnc3ccccc23)cc1	/	/	0	/	/	/
[2H]C([2H])(CCOS(N)(=O)=O)c1ccccc1	0	-12	0	44*	2	?
COc1ccccc1NC(=O)CCn1c(=S)oc2ccccc21	-1	-17	0	19	/	/
CCOc1ccccc1CN1CCN(C/C=C/c2ccc(OC)cc2)CC1CCO (stereo not given)	3	-5	-1	-6	/	/
Cc1[nH]nc2c1C(c1cnn(C)c1)C(C#N)=C(N)O2 (stereo not given)	1	-10	0	55*	-1	-1%
COCCOc1ccc(C(F)(F)F)cc1NC(=O)COC(=O)c1cc[n+]([O-])cc1	0	-15	-1	13	/	/
Cc1ccc(NC(=O)c2ccccc2-c2ccccc2C(=O)O)cc1	0	6	0	-5	/	/
COc1ccc2c(c1)C=C/C2=C\c1ccc(N(C)C)cc1	/	/	-1	/	/	/
CC(=O)Nc1ccccc1-c1nn[nH]n1	44*	27	1	11	-6	-1%
NCCCN(Cc1ccccc1)c1ccc(Br)cn1	/	/	0	/	/	/
O=C(N/N=C/c1ccc(N2CCOCC2)c([N+](=O)[O-])c1)c1ccc(F)cc1	0	10	1	100*	7	2%
O=C(N/N=C/c1ccc(OCc2cnc(Cl)s2)cc1)c1ccncc1	0	-7	2	50*	1	2%
COc1ccc(-n2cc(C(=O)N(CCN(C)C)Cc3ccccc3)c3ccccc3c2=O)cc1	2	-6	0	74*	-3	1%

Assay outcomes as filed in PubChem.
